From PubChem BioAssay (NCATS)
“And” between values parts separate entries of the source, which are not always exact repeats. Equal entries are not always repeated. Results filed as inconclusive are left out. The source made the active and inactive calls. The call rests on the fitted dose curve; in most records, active means well fitted curve in the direction sought with a large enough effect; inconclusive means small, poorly fitted or top-dose-only effect, or another doubt; inactive means no such curve, though single readings can be large; an effect the other way counts as inactive or inconclusive.

Assays:
CRL-7250 = normal cell line; experiment: Cytotoxic Profiling of Annotated Libraries Using Quantitative High-Throughput Screening (AID 1296008); settings: Five cell lines viability, CellTiter-Glo ATP luminescence, 48-72 h; max response: stronger effect = lower value; further: nearly all actives have a fitted effect of over 60% in size; on max response: on the % scale 0 is the no-effect control and ±100 the full control effect
Method in brief: (§1)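 Cytotoxicity was measured as CellTiter-Glo ATP luminescence, read after 10 min at room temperature. Compound treatment of the cells lasted 48 or 72 hr at 37 degrees Celsius in a qHTS format.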

HEK293 = experiment: as above; settings: Five cell lines viability, CellTiter-Glo ATP luminescence, 48-72 h; max response: stronger effect = lower value
Method in brief: as §1

HaCat [1] = experiment: as above; settings: Five cell lines viability, CellTiter-Glo ATP luminescence, 48-72 h; max response: stronger effect = lower value
Method in brief: as §1

KB-3-1 = experiment: as above; settings: Five cell lines viability, CellTiter-Glo ATP luminescence, 48-72 h; max response: stronger effect = lower value
Method in brief: as §1

NIH3T3 [2] = experiment: as above; settings: Five cell lines viability, CellTiter-Glo ATP luminescence, 48-72 h; max response: stronger effect = lower value
Method in brief: as §1

HACAT [3] = experiment: qHTS assay to identify novel small-molecules to repurpose for Merkel cell carcinoma treatment (AID 1296009); settings: MCC and control cell lines, CellTiter-Glo viability, 72 h; at 44.8 µM (top of the series) unless noted; further: nearly all actives have a fitted effect of over 60% in size; further: potency means the concentration at half of the fitted maximal effect
Method in brief: (§2)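 Cell viability, measured as CellTiter-Glo luminescence, was normalized between DMSO and no-cell wells. The cells had been exposed to 8- or 11-point compound dilutions for 72 hr at 37 degree celsius.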

HEK293T = experiment: as above; settings: MCC and control cell lines, CellTiter-Glo viability, 72 h; at 44.8 µM (top of the series) unless noted
Method in brief: as §2

MCC-13 = experiment: as above; settings: MCC and control cell lines, CellTiter-Glo viability, 72 h; series mostly up to 46 µM
Method in brief: as §2

MCC-26 = experiment: as above; settings: MCC and control cell lines, CellTiter-Glo viability, 72 h; series mostly up to 46 µM
Method in brief: as §2

MKL-1 = experiment: as above; settings: MCC and control cell lines, CellTiter-Glo viability, 72 h; series mostly up to 46 µM
Method in brief: as §2

MKL-2 = experiment: as above; settings: MCC and control cell lines, CellTiter-Glo viability, 72 h; series mostly up to 46 µM
Method in brief: as §2

NIH3T3 [4] = experiment: as above; settings: MCC and control cell lines, CellTiter-Glo viability, 72 h; at 44.8 µM (top of the series) unless noted
Method in brief: as §2

UISO = experiment: as above; settings: MCC and control cell lines, CellTiter-Glo viability, 72 h; series mostly up to 46 µM
Method in brief: as §2

WaGa = experiment: as above; settings: MCC and control cell lines, CellTiter-Glo viability, 72 h; series mostly up to 46 µM
Method in brief: as §2

C33A = experiment: Primary qHTS to identify gynecologic anti-cancer compounds using libraries of approved drugs and bioactive compounds (AID 1345084); settings: Gynecologic cancer cell panel viability, ATPlite luminescence, 48 h; series mostly up to 57.5 µM; further: on the % scale 0 is the no-effect control and ±100 the full control effect; nearly all actives have a fitted effect of over 55% in size
Method in brief: (§3)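 Five-concentration response, 48 h; readout is ATP-driven luciferase luminescence.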

CAOV3 = experiment: as above; settings: Gynecologic cancer cell panel viability, ATPlite luminescence, 48 h; series mostly up to 57.5 µM
Method in brief: as §3

TAB109 = experiment: qHTS profiling for inhibitors of Plasmodium falciparum proliferation (AID 504749); further: nearly all actives have a fitted effect of over 60% in size; further: potency means the concentration at half of the fitted maximal effect; settings: P. falciparum in erythrocytes, SYBR Green DNA, 72 h; series mostly up to 28.7 µM
Method in brief: (§4)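 SYBR Green fluorescence of parasite DNA, read after lysis and overnight dark incubation, measured growth over 72 h in erythrocyte culture at 0.3% parasitemia and 2.5% hematocrit. Data normalised to DMSO and 0.29 uM artemisinin, with plate-drift correction.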

TAB113 = experiment: as above; settings: P. falciparum in erythrocytes, SYBR Green DNA, 72 h; series mostly up to 28.7 µM
Method in brief: as §4

TAB165 = experiment: as above; settings: P. falciparum in erythrocytes, SYBR Green DNA, 72 h; series mostly up to 28.7 µM
Method in brief: as §4

W2 = experiment: as above; settings: P. falciparum in erythrocytes, SYBR Green DNA, 72 h; series mostly up to 28.7 µM
Method in brief: as §4

COC(=O)[C@H]1[C@H]2C[C@@H]3c4[nH]c5cc(OC)ccc5c4CCN3C[C@H]2C[C@@H](OC(=O)COc2ccc(OC)cc2)[C@@H]1OC
inactive: max response (CRL-7250) -0.18% | outcome (HEK293) | outcome (HaCat [1]) | max response (KB-3-1) 0.718% | outcome (NIH3T3 [2]) | outcome (HACAT [3]) | outcome (HEK293T) | Potency (MCC-13) | Potency (MCC-26) | Potency (MKL-1) | Potency (MKL-2) | outcome (NIH3T3 [4]) | Potency (UISO) | Potency (WaGa) | Potency (C33A) | Potency (CAOV3)

COc1ccc2[nH]c(S(=O)Cc3ncc(C)c(OC)c3C)nc2n1 (centres undefined)
active: Potency (TAB109) 8.91 µM | Potency (TAB113) 8.91 µM | Potency (TAB165) 7.94 µM | Potency (W2) 9.53 µM
inactive: outcome (CRL-7250) | outcome (HEK293) | max response (HaCat [1]) -5.32% | outcome (HaCat [1]) | max response (KB-3-1) 2.51% | outcome (KB-3-1) | max response (NIH3T3 [2]) 3.86% | outcome (NIH3T3 [2]) | outcome (HACAT [3]) | outcome (HEK293T) | Potency (MCC-13) | Potency (MCC-26) | Potency (MKL-1) | Potency (MKL-2) | outcome (NIH3T3 [4]) | Potency (UISO) | Potency (C33A) | Potency (CAOV3)

CN1CCOC(c2ccccc2)c2ccccc2C1 (centres undefined)
inactive: max response (CRL-7250) 2.8% | outcome (CRL-7250) | max response (HEK293) -2.69% | outcome (HEK293) | max response (HaCat [1]) -15.1% and -5.19% | max response (KB-3-1) -9.99% and 4.82% | max response (NIH3T3 [2]) 2.98% | outcome (NIH3T3 [2]) | outcome (HEK293T) | Potency (MCC-13) | Potency (MCC-26) | Potency (MKL-1) | Potency (MKL-2) | outcome (NIH3T3 [4]) | Potency (UISO) | Potency (WaGa) | Potency (C33A) | Potency (CAOV3)

Nc1ccc(S(=O)(=O)Nc2nccs2)cc1
inactive: Potency (TAB109) | Potency (TAB113) | Potency (TAB165) | Potency (W2) | max response (CRL-7250) 0.415% and -2.54% | max response (HEK293) 3.95% and -4.18% | max response (HaCat [1]) -0.23% and -23.1% | max response (KB-3-1) -16.1% | outcome (KB-3-1) | max response (NIH3T3 [2]) 0.16% and -3.65% | Potency (MCC-13) | Potency (MCC-26) | Potency (MKL-1) | Potency (MKL-2) | Potency (UISO) | Potency (WaGa) | Potency (C33A) | Potency (CAOV3)

CCOc1ccc2ccccc2c1C(=O)N[C@@H]1C(=O)N2[C@@H]1SC(C)(C)[C@@H]2C(=O)O
inactive: Potency (TAB109) | Potency (TAB113) | Potency (TAB165) | outcome (CRL-7250) | max response (HEK293) 0.937% | outcome (HEK293) | max response (HaCat [1]) 4.96% | outcome (HaCat [1]) | max response (NIH3T3 [2]) -3.18% and 1.59% | outcome (HACAT [3]) | outcome (HEK293T) | Potency (MCC-13) | Potency (MCC-26) | Potency (MKL-1) | Potency (MKL-2) | Potency (UISO) | Potency (WaGa) | Potency (C33A) | Potency (CAOV3)

CCCCOc1cc(C(=O)OCCN(CC)CC)ccc1N
inactive: Potency (TAB109) | Potency (TAB113) | Potency (TAB165) | Potency (W2) | max response (CRL-7250) -0.166% | outcome (CRL-7250) | max response (HEK293) -17.2% and -4.15% | max response (HaCat [1]) 1.81% | outcome (HaCat [1]) | outcome (NIH3T3 [2]) | outcome (HACAT [3]) | Potency (MCC-13) | Potency (MCC-26) | Potency (MKL-1) | Potency (MKL-2) | outcome (NIH3T3 [4]) | Potency (UISO) | Potency (WaGa) | Potency (C33A) | Potency (CAOV3)

Cc1cccc(Nc2cc(Cl)nc(SCC(=O)O)n2)c1C
inactive: Potency (TAB109) | Potency (TAB113) | Potency (TAB165) | Potency (W2) | max response (CRL-7250) 0.443% and 0.95% | max response (HEK293) 1.85% and -1.17% | max response (HaCat [1]) 1.74% | outcome (HaCat [1]) | max response (KB-3-1) 6.42% and 8.75% | max response (NIH3T3 [2]) -16.8% and 0.675% | outcome (HACAT [3]) | Potency (MCC-13) | Potency (MCC-26) | Potency (MKL-1) | Potency (MKL-2) | Potency (UISO) | Potency (WaGa) | Potency (C33A)

CC(C)(C)C(=O)C(Oc1ccc(Cl)cc1)n1ccnc1 (centres undefined)
active: Potency (TAB109) 10 µM | Potency (TAB113) 10 µM | Potency (TAB165) 7.08 µM | Potency (W2) 6.01 µM | Potency (UISO) 11.9 µM
inactive: max response (CRL-7250) -7.22% | outcome (CRL-7250) | outcome (HEK293) | max response (HaCat [1]) -9.75% | outcome (HaCat [1]) | max response (NIH3T3 [2]) -7.83% | outcome (NIH3T3 [2]) | outcome (HACAT [3]) | outcome (HEK293T) | Potency (MCC-13) | Potency (MCC-26) | Potency (MKL-1) | Potency (MKL-2) | outcome (NIH3T3 [4]) | Potency (WaGa) | Potency (C33A) | Potency (CAOV3)

CC(C)(C(=O)O)c1ccc(C(O)CCCN2CCC(C(O)(c3ccccc3)c3ccccc3)CC2)cc1 (centres undefined)
inactive: max response (CRL-7250) -9.99% | outcome (CRL-7250) | max response (HEK293) 4.11% | outcome (HEK293) | outcome (HaCat [1]) | max response (KB-3-1) -2.58% and -5.29% | outcome (NIH3T3 [2]) | outcome (HACAT [3]) | outcome (HEK293T) | Potency (MCC-13) | Potency (MCC-26) | Potency (MKL-1) | Potency (MKL-2) | outcome (NIH3T3 [4]) | Potency (UISO) | Potency (WaGa) | Potency (C33A) | Potency (CAOV3)

CC(C(O)c1ccc(O)cc1)N1CCC(Cc2ccccc2)CC1 (centres undefined)
inactive: max response (CRL-7250) -1.07% | outcome (CRL-7250) | max response (HaCat [1]) -22.6% | outcome (HaCat [1]) | max response (NIH3T3 [2]) -2.06% and 3.27% | outcome (HACAT [3]) inactive [at 17.4 µM] | Potency (MCC-13) | Potency (MCC-26) | Potency (MKL-1) | Potency (MKL-2) | Potency (UISO) | Potency (WaGa) | Potency (C33A)
active: Potency (TAB165) 8.91 µM | Potency (W2) 4.26 µM

CC(=O)NC(Cc1ccccc1)C(=O)O (centres undefined)
inactive: Potency (TAB109) | Potency (TAB113) | Potency (TAB165) | max response (CRL-7250) 2.75% | outcome (CRL-7250) | max response (HEK293) 1.21% and -5.41% | max response (HaCat [1]) -9.27% | outcome (HaCat [1]) | max response (NIH3T3 [2]) 0.258% and -10.1% | outcome (HACAT [3]) inactive [at 92 µM] | Potency (MCC-13) | Potency (MCC-26) | Potency (MKL-1) | Potency (MKL-2) | Potency (UISO) | Potency (WaGa) | Potency (C33A) | Potency (CAOV3)
